Source: PubChem BioAssay
Activity calls are given as the source filed them.

Legend:
[1] = compound effects on lung adenocarcinoma cell viability – A549, calcein-AM fluorescence, 48 h, basal, profiling panel (AID 1162); settings: higher = more signal
[2] = compound effects on differentiated 3T3-L1 adipocyte viability – cell-based, 3T3-L1 adipocytes, calcein-AM fluorescence, 48 h, basal, profiling panel (AID 1163); settings: 3T3-L1 adipocytes viability, higher = more signal
[3] = compound effects on hepatocellular carcinoma cell viability – HepG2, calcein-AM fluorescence, 48 h, basal, profiling panel (AID 1164); settings: higher = more signal
[4] = compound effects on multiple myeloma cell viability – MM1S, calcein-AM fluorescence, 48 h, basal, profiling panel (AID 1165); settings: higher = more signal;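 also: viability of MM1S multiple myeloma cells under basal unstimulated conditions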
[5] = calcein-AM signal in unstimulated myeloma cells – cell-based, calcein-AM fluorescence, 48 h, PK04 Diversity Set, profiling panel (AID 1166); settings: RPMI8226 myeloma viability, higher = more signal;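 also: cells grown under basal conditions without added stimulus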
[6] = JC-1 mitochondrial signal, unstimulated HepG2 cells – cell-based, JC-1 fluorescence, 24 h, 100 nL compound, profiling panel (AID 1167); settings: HepG2 mitochondrial potential, higher = more signal
[7] = JC-1 mitochondrial signal, unstimulated adipocytes – cell-based, JC-1 fluorescence, 3T3-L1 adipocytes, 24 h, 100 nL compound, profiling panel (AID 1168); settings: JC-1 mitochondrial fluorescence, higher = more signal, called active from +8 up or from −8 down
[8] = JC-1 mitochondrial signal, unstimulated myeloma cells – cell-based, JC-1 fluorescence, RPMI8226, 24 h, 100 nL compound, profiling panel (AID 1169); settings: JC-1 mitochondrial potential fluorescence, higher = more signal
[9] = JC-1 mitochondrial signal, unstimulated MM1S myeloma – cell-based, JC-1 fluorescence, 24 h, 100 nL compound, profiling panel (AID 1170); settings: MM1S mitochondrial potential, higher = more signal
[10] = resazurin metabolic signal in A549 cells – cell-based, resazurin fluorescence, 24 h, PK04 Diversity Set, profiling panel (AID 1171); settings: A549 viability, higher = more signal, called active from +8 up or from −8 down
Also: test concentration not given here.

Question: With `CCOC(=O)[C@H](Cc1ccccc1)NC(=O)CCC1CC(OC(=O)NCc2ccc3c(c2)OCO3)CC2(CCCC(COC(=O)NCc3cccc(C(F)(F)F)c3)O2)O1` (stereo not given in full) as the molecule, how does the z-score [1] read?
Answer: 0.46

Question: And the z-score [2]?
Answer: 1.24

Question: And the z-score [3]?
Answer: -0.526

Question: And the z-score [4]?
Answer: 0.706

Question: And the z-score [5]?
Answer: -2.18

Question: And the z-score [6]?
Answer: 2.06

Question: And the z-score [7]?
Answer: -0.56 (inactive)

Question: What about the z-score [8] of the same molecule?
Answer: 0.918

Question: What about the z-score [9] of the same molecule?
Answer: -0.622

Question: What about the z-score [10] of the same molecule?
Answer: -0.0224 (inactive)

Question: Which results are given for `C[C@H]1Cc2c(-c3ccccc3)nc3c(c2CO1)CN(CCOc1ccccc1)CC3`?
Answer: z-score [1]: 2.68; z-score [2]: 0.173; z-score [3]: 1.27; z-score [4]: 0.785; z-score [5]: 0.11; z-score [6]: 0.932; z-score [7]: 0.281 (inactive); z-score [8]: -0.324; z-score [9]: -0.439; z-score [10]: -0.31 (inactive)

Question: Which results are given for `CCc1cc2c(nc1CC)CCN(CCC(C)=NOC[C@@H](O)[C@H]1O[C@@H]3OC(C)(C)O[C@@H]3[C@H]1O)C2`?
Answer: z-score [1]: 0.719; z-score [2]: 0.879; z-score [3]: 1.09; z-score [4]: -1.1; z-score [5]: -0.531; z-score [6]: 0.244; z-score [7]: -1.1 (inactive); z-score [8]: 0.527; z-score [9]: -0.162; z-score [10]: -0.0919 (inactive)

Question: For `CC(=O)C[C@H](O)[C@@H](NC(=O)OC(C)(C)C)C(C)C`, which z-score [1] is on record?
Answer: 0.143

Question: And the z-score [2]?
Answer: 0.819

Question: And the z-score [3]?
Answer: 0.0838

Question: And the z-score [4]?
Answer: -0.476

Question: And the z-score [5]?
Answer: -0.531

Question: And the z-score [6]?
Answer: -0.538

Question: And the z-score [7]?
Answer: -0.0163 (inactive)

Question: What about the z-score [8] of the same molecule?
Answer: -0.545

Question: What about the z-score [9] of the same molecule?
Answer: -0.347

Question: What about the z-score [10] of the same molecule?
Answer: -0.289 (inactive)

Question: Which z-score [1] does the source give for `COc1ccc(O[C@H]2C=C[C@@H](c3ccccc3)O[C@@H]2COC(=O)CCC(C)=NOCC[C@@H]2C=C[C@H](OC(C)=O)[C@@H](COC(C)=O)O2)cc1` here?
Answer: -0.284

Question: What about the z-score [2] of the same molecule?
Answer: -0.699

Question: And the z-score [3]?
Answer: -0.1

Question: And the z-score [4]?
Answer: -0.919

Question: What about the z-score [5] of the same molecule?
Answer: -0.112

Question: And the z-score [6]?
Answer: -0.359

Question: And the z-score [7]?
Answer: 0.0763 (inactive)

Question: What about the z-score [8] of the same molecule?
Answer: -0.55

Question: And the z-score [9]?
Answer: -0.522

Question: And the z-score [10]?
Answer: 0.369 (inactive)

Question: For `CC(C)C[C@@H]1NC(=O)[C@H]2C[C@@H](C(=O)NCCCCCCN(C)C)[C@@H](c3cccc(OCCO)c3)N2C1=O`, which z-score [1] is on record?
Answer: -1.26

Question: And the z-score [2]?
Answer: 0.88

Question: And the z-score [3]?
Answer: -0.278

Question: And the z-score [4]?
Answer: 0.303

Question: And the z-score [5]?
Answer: 0.651

Question: What about the z-score [6] of the same molecule?
Answer: -1.09

Question: And the z-score [7]?
Answer: -0.481 (inactive)

Question: And the z-score [8]?
Answer: -0.0673

Question: And the z-score [9]?
Answer: -0.0169

Question: What about the z-score [10] of the same molecule?
Answer: -0.21 (inactive)

Question: Which z-score [1] does the source give for `CCN1C(=O)[C@H]2[C@H]3[C@H](O)[C@H](O)CC(=NOCC=C(C)CCC=C(C)C)[C@H]3CC[C@H]2C1=O` here?
Answer: -0.107

Question: And the z-score [2]?
Answer: 0.393

Question: And the z-score [3]?
Answer: -0.118

Question: And the z-score [4]?
Answer: 0.805

Question: And the z-score [5]?
Answer: 0.169

Question: And the z-score [6]?
Answer: -0.702

Question: And the z-score [7]?
Answer: 0.0735 (inactive)

Question: What about the z-score [8] of the same molecule?
Answer: 0.568

Question: And the z-score [9]?
Answer: 0.0613

Question: What about the z-score [10] of the same molecule?
Answer: -1.01 (inactive)

Question: Which z-score [1] does the source give for `COCC1=C2[C@@H](CCc3ccccc3)OB(O)C[C@@H]2n2c(=O)n(-c3ccccc3)c(=O)n2C1` here?
Answer: -0.0316

Question: What about the z-score [2] of the same molecule?
Answer: -0.174

Question: What about the z-score [3] of the same molecule?
Answer: 0.602

Question: And the z-score [4]?
Answer: -0.0123

Question: What about the z-score [5] of the same molecule?
Answer: -0.412

Question: And the z-score [6]?
Answer: -1.83

Question: What about the z-score [7] of the same molecule?
Answer: 0.619 (inactive)

Question: And the z-score [8]?
Answer: 0.164

Question: And the z-score [9]?
Answer: 0.368

Question: What about the z-score [10] of the same molecule?
Answer: -0.566 (inactive)

Question: Which results are given for `CCOC(=O)C1=CCC(c2cc3ccccc3[nH]2)NC1` (stereo not given)?
Answer: z-score [1]: -0.35; z-score [2]: -0.709; z-score [3]: 1.08; z-score [4]: 1.13; z-score [5]: 0.255; z-score [6]: 0.4; z-score [7]: 1.17 (inactive); z-score [8]: -0.0143; z-score [9]: -1.26; z-score [10]: -0.412 (inactive)

Question: With `Cn1cccc1C(O)C1C=CC2C(=O)NC(=O)C2N1Nc1ccccn1` (stereo not given) as the molecule, how does the z-score [1] read?
Answer: -1.77

Question: And the z-score [2]?
Answer: -0.0273

Question: And the z-score [3]?
Answer: -2.88

Question: And the z-score [4]?
Answer: -1.99

Question: What about the z-score [5] of the same molecule?
Answer: -3.88

Question: What about the z-score [6] of the same molecule?
Answer: -4.01

Question: What about the z-score [7] of the same molecule?
Answer: 1.73 (inactive)

Question: And the z-score [8]?
Answer: -1.11

Question: And the z-score [9]?
Answer: -1.88

Question: What about the z-score [10] of the same molecule?
Answer: -1.14 (inactive)

Question: For `C[C@@H]1C=CCC(=O)OC[C@H](C)C(=O)N2CCC[C@H]2C(=O)OC1`, which z-score [1] is on record?
Answer: -0.581

Question: What about the z-score [2] of the same molecule?
Answer: 0.0764

Question: And the z-score [3]?
Answer: -0.492

Question: And the z-score [4]?
Answer: 0.13

Question: What about the z-score [5] of the same molecule?
Answer: -0.665

Question: What about the z-score [6] of the same molecule?
Answer: -0.248

Question: And the z-score [7]?
Answer: -1.27 (inactive)

Question: What about the z-score [8] of the same molecule?
Answer: 0.363

Question: And the z-score [9]?
Answer: -0.583

Question: And the z-score [10]?
Answer: -0.0059 (inactive)

Question: With `CCOC(=O)NN=C1C[C@@H](O)[C@@H](O)[C@@H]2[C@@H]3C(=O)N(C4CCCCC4)C(=O)[C@@H]3CC[C@@H]12` as the molecule, how does the z-score [1] read?
Answer: -0.117

Question: And the z-score [2]?
Answer: -0.091

Question: And the z-score [3]?
Answer: -0.281

Question: And the z-score [4]?
Answer: 0.0416

Question: And the z-score [5]?
Answer: -0.771

Question: What about the z-score [6] of the same molecule?
Answer: -0.426

Question: And the z-score [7]?
Answer: -0.61 (inactive)

Question: What about the z-score [8] of the same molecule?
Answer: -0.0516

Question: What about the z-score [9] of the same molecule?
Answer: 0.134

Question: What about the z-score [10] of the same molecule?
Answer: -0.361 (inactive)

Question: Which z-score [1] does the source give for `C[C@H](c1ccccc1)N1C(=O)[C@H]2[C@@H]3C(=CC[C@H]2C1=O)C(=O)[C@H]1O[C@H]1[C@H]3O` here?
Answer: -1.86

Question: And the z-score [2]?
Answer: 0.265

Question: What about the z-score [3] of the same molecule?
Answer: -4.46

Question: What about the z-score [4] of the same molecule?
Answer: -3.11

Question: What about the z-score [5] of the same molecule?
Answer: -3.94

Question: And the z-score [6]?
Answer: 1.02

Question: What about the z-score [7] of the same molecule?
Answer: 1.02 (inactive)

Question: What about the z-score [8] of the same molecule?
Answer: -1.03

Question: And the z-score [9]?
Answer: -2.92

Question: What about the z-score [10] of the same molecule?
Answer: -2.16 (inactive)

Question: For `CC(CCC(=O)OC[C@H]1O[C@H](C#Cc2ccccc2)C=C[C@@H]1Oc1ccc(C)cc1)=NOC[C@@H](O)COCc1ccco1`, which z-score [1] is on record?
Answer: 0.303

Question: And the z-score [2]?
Answer: -0.135

Question: What about the z-score [3] of the same molecule?
Answer: -0.45

Question: What about the z-score [4] of the same molecule?
Answer: -2.4

Question: And the z-score [5]?
Answer: -2.27

Question: And the z-score [6]?
Answer: -1.54

Question: And the z-score [7]?
Answer: 0.324 (inactive)

Question: What about the z-score [8] of the same molecule?
Answer: -0.31

Question: What about the z-score [9] of the same molecule?
Answer: -1.31

Question: What about the z-score [10] of the same molecule?
Answer: -0.0838 (inactive)
